NPC1 promoter act: activates the NPC1 promoter | 2.4% of 320,000 active | Potency, µM (doses to about 9.22 µM), actives largely listed as activators | Huh7 NPC1 promoter luciferase reporter, 24 h | AID 485313; also: nearly all actives have a fitted effect of over 60% in size
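Luminescence read-out of NPC1 promoter-driven luciferase in stably transfected Huh7 cells; compounds delivered in DMSO and left 24 h at 37C, 5% CO2, qHTS titration format.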
FLuc counter: counter-screen for miR-21 project: firefly luciferase inhibitors or activators. P08659. 6.9% of 360,000 active. Potency, µM (titrated, usually from 57.5 µM), most hits filed as inhibitors. purified FLuc, Km substrates, luminescence inhibition; also: nearly all actives have a fitted effect of over 55% in size
Target sequence (P08659 whole entry, looked up): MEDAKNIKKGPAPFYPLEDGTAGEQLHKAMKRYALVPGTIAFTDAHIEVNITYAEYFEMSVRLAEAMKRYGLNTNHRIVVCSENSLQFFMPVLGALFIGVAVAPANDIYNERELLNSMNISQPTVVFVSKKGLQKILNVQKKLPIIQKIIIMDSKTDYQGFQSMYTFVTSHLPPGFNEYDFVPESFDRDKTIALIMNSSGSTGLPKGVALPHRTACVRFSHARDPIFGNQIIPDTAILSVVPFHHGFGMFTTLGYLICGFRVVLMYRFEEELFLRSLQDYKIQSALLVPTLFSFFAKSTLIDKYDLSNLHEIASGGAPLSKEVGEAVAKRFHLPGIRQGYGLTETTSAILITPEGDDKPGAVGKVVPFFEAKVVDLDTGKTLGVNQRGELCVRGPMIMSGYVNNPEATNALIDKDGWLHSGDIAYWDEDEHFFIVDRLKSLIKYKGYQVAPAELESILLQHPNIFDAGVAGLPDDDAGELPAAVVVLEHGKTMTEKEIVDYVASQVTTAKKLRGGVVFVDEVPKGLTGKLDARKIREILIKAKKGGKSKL
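Purified P. pyralis luciferase (10nM final) with 10uM D-luciferin and 10uM ATP (Km levels) in 50mM Tris acetate pH 7.5, 10mM Mg acetate, 0.01% Tween-20, 0.05% BSA; qHTS 6-point titration, ~60 µM downward; luminescence read.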
SMN2 splice up: SMN2 splice variant enhancement | Potency, µM (series often up to 46.1 µM), actives largely listed as activators | AID 1458 | 2.8% of 210,000 active | HEK293 SMN2-luciferase splicing reporter, luminescence, 30-36 h; also: nearly all actives have a fitted effect of over 55% in size
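qHTS luciferase splicing reporter: luminescence rises when SMN2 exon 7 is included in transfected HEK293 cells. Compound exposure lasted 30-36 h at 37C, with 4.5 mM final sodium butyrate as control, followed by a ONE-Glo read.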
ELG1 genotox: induces genotoxicity in HEK293T cells with luciferase-tagged ELG1. HEK293T ELG1-luciferase reporter, luminescence, 16 h. 1.3% of 330,000 active. Potency, µM (titrated, usually from 46 µM), most hits filed as activators; also: nearly all actives have a fitted effect of over 60% in size
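After overnight (16 hr) compound treatment at 37 °C, ELG1-luciferase HEK293T cells were lysed with ONE-Glo; luminescence quantified 30 min later at room temperature.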
Rab9 promoter act: Rab9 promoter activation; Huh7 Rab9 promoter-luciferase reporter, luminescence, 24 h; Potency, µM (series often up to 9.22 µM), most hits filed as activators; 2.8% of 320,000 active; AID 485297; also: nearly all actives have a fitted effect of over 60% in size
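Stable Rab9-luc Huh7, 1500 cells/well, 2 h settle; cmpd in DMSO, 24 h, 37 °C/5% CO2; luciferase reagent 10 min RT; luminescence.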
Of the large screens only hits and unclear results are named; the others gave an inactive call. Rows were chosen to be rich in hits. Some 7.4% of all compounds tested hit in one or more screens of this group. Calls follow the shape of the dose curve; as a rule, active = well fitted curve in the direction sought with a large enough effect; inconclusive = small, poorly fitted or top-dose-only effect, or another doubt; inactive = no such curve, though single readings can be large; an effect the other way counts as inactive or inconclusive.

CCOc1ccc(Nc2nc3ccccc3n3cnnc23)cc1	FLuc counter 13µM (no result: SMN2 splice up)
O=C(CSc1nnc(CNC(=O)c2ccccc2F)n1-c1ccccc1)Nc1ccccc1F	none (no result: NPC1 promoter act, ELG1 genotox, Rab9 promoter act)
COc1cccc(CNc2nc3ccccc3n2C)c1O	NPC1 promoter act 1µM, FLuc counter 9.5µM, ELG1 genotox 9.2µM, Rab9 promoter act 1.8µM (no result: SMN2 splice up)
COc1cccc(/C=C2/C(=O)NN(c3ccc(Br)cc3)C2=O)c1O	FLuc counter 1.9µM (no result: SMN2 splice up)
CCOC(=O)c1cnc2nc(NCc3ccc(OCc4ccccc4)cc3)[nH]n2c1=O	FLuc counter 10.7µM
COc1cccc(/C=C/C(=O)OCC(=O)NC2CCCCCCC2)c1	none (no result: NPC1 promoter act, FLuc counter, SMN2 splice up, Rab9 promoter act)
CSc1nc(N)c2ncn([C@@H]3O[C@H](COP(=O)(O)OP(=O)(O)OP(=O)(O)O)[C@H](O)[C@H]3O)c2n1	none (no result: NPC1 promoter act, FLuc counter, ELG1 genotox, Rab9 promoter act)
CCOC(=O)c1cccc(NC(=O)c2cccs2)c1	FLuc counter 21µM, ELG1 genotox inconclusive
CC(C)c1nn2c(=O)cc(COC(=O)c3ccccc3NC(=O)c3cccc(Cl)c3)nc2s1	none (no result: NPC1 promoter act, SMN2 splice up, ELG1 genotox, Rab9 promoter act)
C(=C\c1ccccc1)/C=N/Nc1ccc2nncn2n1	NPC1 promoter act inconclusive (no result: SMN2 splice up)
Cc1ccc(-c2nc3ccccc3[nH]2)cc1NC(=O)/C=C/c1ccco1	FLuc counter 8.49µM, Rab9 promoter act inconclusive
Cc1nc2ncccn2c1-c1csc(NCc2ccco2)n1	none
CCOC(=O)c1cccc(NC(=O)c2cc(C)nc3c2c(C)nn3-c2ccc(C)cc2)c1	none (no result: NPC1 promoter act, SMN2 splice up, ELG1 genotox, Rab9 promoter act)
O=[N+]([O-])c1ccc(Nc2ccc(Cl)cc2)nc1	none (no result: SMN2 splice up)
Cc1ccc2c(=O)c(C(=O)c3ccc(F)cc3)cn(CC(=O)Nc3ccc4c(c3)OCCO4)c2n1	none (no result: NPC1 promoter act, SMN2 splice up, ELG1 genotox, Rab9 promoter act)
Cc1csc2nc(NC(=O)c3ccccc3)sc(=O)c12	FLuc counter 4.26µM, ELG1 genotox inconclusive (no result: SMN2 splice up)
Cc1nnc(Sc2nc3ccccc3o2)c2ccccc12	FLuc counter 19µM (no result: SMN2 splice up)
O=C(O)c1ccc(NC(=O)c2cccc(NC(=O)c3cccs3)c2)cc1	FLuc counter inconclusive (no result: SMN2 splice up)
Cc1ccc2c(c1)COc1c3ccc(C(=O)NCC4CC4)cc3nn1-2	NPC1 promoter act 1.3µM, FLuc counter 5.4µM, Rab9 promoter act inconclusive (no result: SMN2 splice up)
O=C1c2ccccc2C(=O)N1c1cccc(-c2nc3ccccc3o2)c1	none
N#CC1=C2SC=C(c3ccc(Br)cc3)N2CCCC1=O	NPC1 promoter act inconclusive, FLuc counter 5.4µM, SMN2 splice up 16µM, Rab9 promoter act 1.6µM
Cc1ccccc1C(=O)Nc1cccc(N)c1	FLuc counter inconclusive, SMN2 splice up inconclusive
CCNC(=S)NNC(=O)c1cc(-c2cccc(OCC)c2)nc2ccccc12	FLuc counter 1.35µM, ELG1 genotox inconclusive
CC1CCN(C(=O)CCc2nnc(-c3ccccc3)o2)CC1	NPC1 promoter act inconclusive, FLuc counter 15µM, ELG1 genotox inconclusive, Rab9 promoter act inconclusive (no result: SMN2 splice up)
Cc1ccc(OCc2ccc(Br)cc2)c([N+](=O)[O-])n1	NPC1 promoter act 2.2µM, FLuc counter 5.4µM, SMN2 splice up 10µM, ELG1 genotox 7.3µM, Rab9 promoter act 1µM
O=C(Nc1cccc(Cl)c1)Nc1nc(-c2ccc(Cl)cc2)cs1	none
CCOC(=O)c1cccc(NC(=O)c2sc3nc[nH]c(=O)c3c2C)c1	FLuc counter 15µM (no result: NPC1 promoter act, SMN2 splice up, ELG1 genotox, Rab9 promoter act)
Cc1ccc(CSc2n[nH]c(N)n2)cc1	none (no result: SMN2 splice up)
CC(=O)Nc1cccc(-c2csc(NCc3ccco3)n2)c1	FLuc counter 17µM, SMN2 splice up inconclusive, ELG1 genotox inconclusive
CCCCCn1c(NCc2ccccc2OC)nc2ccccc21	none (no result: NPC1 promoter act, ELG1 genotox, Rab9 promoter act)
Cc1nc(CCNC(=O)c2cccs2)cs1	none

From PubChem
